Assay results reported in PubChem BioAssay AID1159580 (chemical genetic matrix, 2015).
Screen size: about 5,500 compounds; about 2,000 (36%) were called active. Roughly 18% stayed inconclusive and do not appear here. No stated cut-off is given here; in the data, active means normalized growth mostly below about 0.91 (no sharp cut-off); inconclusive means no clear call, values can overlap the other calls; inactive means mostly above about 0.92. The list shows a part of the results.

Assay: chemical genetic growth profiling, strain panel (AID 1159580);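 further: tested at 20 µM; growth read once vehicle control cultures reached saturation at 30 °C; 1 = growth at the plate median or of vehicle wells; lower values mean less growth of the strain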
Conditions: growth OD

Measured: normalized growth

CC1(C)S[C@@H]2[C@H](NC(=O)C(C(=O)O)c3ccccc3)C(=O)N2[C@H]1C(=O)O (stereo partly drawn)
inactive: S. cerevisiae deletion strains, locus YJR075W, strain HOC1, active compounds read low 0.987 | S. cerevisiae deletion strains, locus YKL009W, strain mrt4, active compounds read low 0.971 | S. cerevisiae deletion strains, locus YKL068W, active compounds read low 0.994 | S. cerevisiae deletion strains, locus YKL085W, strain MDH1 (second series), active compounds read low 1 | S. cerevisiae deletion strains, locus YKL085W, strain MDH1, active compounds read low 1 | S. cerevisiae deletion strains, locus YKL160W, strain elf1, active compounds read low 1 | S. cerevisiae deletion strains, locus YKR001C, strain vps1, active compounds read low 0.982 | S. cerevisiae deletion strains, locus YKR026C, strain gcn3, active compounds read low 0.985 | S. cerevisiae deletion strains, locus YKR091W, strain srl3, active compounds read low 0.975 | S. cerevisiae deletion strains, locus YLL001W, strain dnm1, active compounds read low 0.932 | S. cerevisiae deletion strains, locus YLL026W, active compounds read low 0.96 | S. cerevisiae deletion strains, locus YLL041C, strain sdh2, active compounds read low 0.982 | S. cerevisiae deletion strains, locus YLR027C, strain aat2, active compounds read low 0.976 | S. cerevisiae deletion strains, locus YLR039C, strain RIC1, active compounds read low 0.989 | S. cerevisiae deletion strains, locus YLR058C, strain SHM2, active compounds read low 0.989 | S. cerevisiae deletion strains, locus YLR102C, strain apc9, active compounds read low 0.997 | S. cerevisiae deletion strains, locus YLR113W, strain HOG1, active compounds read low 0.992 | S. cerevisiae deletion strains, locus YLR221C, strain rsa3, active compounds read low 0.928 | S. cerevisiae deletion strains, locus YLR258W, strain gsy2, active compounds read low 0.967 | S. cerevisiae deletion strains, locus YLR262C, strain YPT6 (second series), active compounds read low 1 | S. cerevisiae deletion strains, locus YLR262C, strain YPT6, active compounds read low 1 | S. cerevisiae deletion strains, locus YLR268W, strain sec22, active compounds read low 0.987 | S. cerevisiae deletion strains, locus YLR320W, strain mms22, active compounds read low 0.967 | S. cerevisiae deletion strains, locus YLR330W, strain CHS5, active compounds read low 0.992 | S. cerevisiae deletion strains, locus YLR342W, strain FKS1 (second series), active compounds read low 0.998 | S. cerevisiae deletion strains, locus YLR342W, strain FKS1, active compounds read low 0.982 | S. cerevisiae deletion strains, locus YLR357W, strain rsc2, active compounds read low 0.967 | S. cerevisiae deletion strains, locus YLR370C, strain arc18, active compounds read low 0.926 | S. cerevisiae deletion strains, locus YLR371W, strain rom2, active compounds read low 0.988 | S. cerevisiae deletion strains, locus YLR384C, strain iki3, active compounds read low 0.969 | S. cerevisiae deletion strains, locus YLR418C, strain cdc73, active compounds read low 0.984 | S. cerevisiae deletion strains, locus YML016C, strain PPZ1, active compounds read low 0.99 | S. cerevisiae deletion strains, locus YML032C, strain rad52, active compounds read low 0.981 | S. cerevisiae deletion strains, locus YML120C, strain ndi1, active compounds read low 0.946 | S. cerevisiae deletion strains, locus YML124C, strain tub3, active compounds read low 1 | S. cerevisiae deletion strains, locus YMR058W, strain fet3, active compounds read low 0.971 | S. cerevisiae deletion strains, locus YMR078C, strain ctf18, active compounds read low 0.985 | S. cerevisiae deletion strains, locus YMR125W, strain sto1, active compounds read low 0.956 | S. cerevisiae deletion strains, locus YMR129W, active compounds read low 1 | S. cerevisiae deletion strains, locus YMR205C, strain PFK2, active compounds read low 0.98 | S. cerevisiae deletion strains, locus YMR223W, strain ubp8, active compounds read low 0.987 | S. cerevisiae deletion strains, locus YMR231W, strain pep5, active compounds read low 0.988 | S. cerevisiae deletion strains, locus YMR307W, strain GAS1, active compounds read low 0.917 | S. cerevisiae deletion strains, locus YNL067W, strain RPL9B, active compounds read low 1 | S. cerevisiae deletion strains, locus YNL071W, strain lat1, active compounds read low 0.995 | S. cerevisiae deletion strains, locus YNL153C, strain GIM3, active compounds read low 0.989 | S. cerevisiae deletion strains, locus YNL183C, strain NPR1, active compounds read low 0.94 | S. cerevisiae deletion strains, locus YNL209W, strain ssb2, active compounds read low 0.969 | S. cerevisiae deletion strains, locus YNL233W, strain BNI4, active compounds read low 0.975 | S. cerevisiae deletion strains, locus YNL248C, strain rpa49, active compounds read low 1.02 | S. cerevisiae deletion strains, locus YNL250W, strain rad50, active compounds read low 0.975 | S. cerevisiae deletion strains, locus YNL271C, strain bni1, active compounds read low 0.984 | S. cerevisiae deletion strains, locus YNL298W, strain CLA4, active compounds read low 0.99 | S. cerevisiae deletion strains, locus YNL307C, strain MCK1, active compounds read low 0.992 | S. cerevisiae deletion strains, locus YNL322C, strain KRE1 (second series), active compounds read low 0.971 | S. cerevisiae deletion strains, locus YNL322C, strain KRE1, active compounds read low 0.997 | S. cerevisiae deletion strains, locus YNR049C, strain mso1, active compounds read low 0.962 | S. cerevisiae deletion strains, locus YNR052C, strain pop2, active compounds read low 0.983 | S. cerevisiae deletion strains, locus YOL006C, strain TOP1, active compounds read low 0.985 | S. cerevisiae deletion strains, locus YOL012C, strain htz1 1.06 | S. cerevisiae deletion strains, locus YOL147C, strain pex11, active compounds read low 0.982 | S. cerevisiae deletion strains, locus YOR001W, strain rrp6, active compounds read low 1 | S. cerevisiae deletion strains, locus YOR061W, strain CKA2, active compounds read low 0.994 | S. cerevisiae deletion strains, locus YOR069W, strain VPS5, active compounds read low 0.991 | S. cerevisiae deletion strains, locus YOR070C, strain gyp1, active compounds read low 0.972 | S. cerevisiae deletion strains, locus YOR080W, strain dia2, active compounds read low 0.972 | S. cerevisiae deletion strains, locus YOR083W, strain WHI5, active compounds read low 0.994 | S. cerevisiae deletion strains, locus YOR106W, strain vam3, active compounds read low 0.993 | S. cerevisiae deletion strains, locus YOR136W, strain idh2, active compounds read low 0.98 | S. cerevisiae deletion strains, locus YOR144C, strain elg1, active compounds read low 0.983 | S. cerevisiae deletion strains, locus YOR184W, strain ser1, active compounds read low 0.978 | S. cerevisiae deletion strains, locus YOR231W, strain MKK1, active compounds read low 1.04 | S. cerevisiae deletion strains, locus YOR265W, strain rbl2, active compounds read low 0.964 | S. cerevisiae deletion strains, locus YOR270C, strain vph1, active compounds read low 0.978 | S. cerevisiae deletion strains, locus YOR290C, strain snf2, active compounds read low 0.961 | S. cerevisiae deletion strains, locus YOR316C, strain cot1, active compounds read low 0.981 | S. cerevisiae deletion strains, locus YPL051W, strain arl3, active compounds read low 0.992 | S. cerevisiae deletion strains, locus YPL078C, strain atp4, active compounds read low 1.01 | S. cerevisiae deletion strains, locus YPL106C, strain sse1, active compounds read low 0.937 | S. cerevisiae deletion strains, locus YPL240C, strain hsp82, active compounds read low 0.971 | S. cerevisiae deletion strains, locus YPL241C, strain CIN2, active compounds read low 0.997 | S. cerevisiae deletion strains, locus YPL256C, strain CLN2, active compounds read low 1.03 | S. cerevisiae deletion strains, locus YPR119W, strain clb2, active compounds read low 0.991 | S. cerevisiae deletion strains, locus YPR141C, strain kar3, active compounds read low 0.977 | S. cerevisiae deletion strains, locus YPR163C, strain tif3, active compounds read low 0.989 | S. cerevisiae deletion strains, locus YPR167C, strain met16, active compounds read low 0.99 | S. cerevisiae deletion strains, strain wtn01, active compounds read low 0.984 | S. cerevisiae strains, strain wild type, active compounds read low 0.999
